Screening data (PubChem BioAssay)
Nrf2 ARE act – qHTS of Nrf2 Activators; AREc32 ARE-luciferase reporter (MCF7-derived line), luminescence, 24 h; Potency, µM (highest dose often 46.1 µM), hits mostly activators; 410,000 compounds, 0.31% hits; AID 624171, 2012; note: nearly all actives have a fitted effect of over 65% in size
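Reporter line AREc32 (ARE-Fluc), seeded overnight in OPTI-MEM with 5% FBS; compound pin-transferred, 24 hr at 37 deg C, 5% CO2; luminescent read-out.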
12-LOX inh – Primary qHTS assay for inhibitors of human arachidonate 12S-lipoxygenase (ALOX12): Round 2 | Polyunsaturated fatty acid lipoxygenase ALOX12 (Homo sapiens), P18054 | purified 12hLO, xylenol orange hydroperoxide absorbance | Potency, µM (highest dose often 108 µM), actives largely listed as inhibitors | 580,000 compounds, 1.1% hits
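Purified human 12hLO (150 nM final) in 25 mM Hepes, 0.01% Triton X-100, pH 7.0 was preincubated 15 min at room temperature with compound. Then 40 uM arachidonic acid was added, 30 min. Hydroperoxide was read by Fe-XO absorbance ratio 573/405 nm.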
LDHA block – qHTS assay for inhibitors of human lactate dehydrogenase | purified LDHA, NADH/diaphorase-resazurin fluorescence; stronger effect = lower value | 480,000 compounds, 0.15% hits | L-lactate dehydrogenase A chain (Homo sapiens), P00338 | activity change, % (values are at about 110 or 230 µM); in the data active = activity change below about -30%; inconclusive = mostly about -25% to -30%
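Enzyme activity of human lactate dehydrogenase 5 (2 nM; 0.06 mM NADH, 0.2 mM pyruvate, 5 min, RT) is measured via a resazurin/diaphorase fluorescence readout of residual NADH.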
Nrf2 block – Nrf2 qHTS screen for inhibitors. A549 ARE-Fluc reporter, luciferase luminescence, 18-24 h. Potency, µM (highest dose often 46 µM), hits mostly inhibitors. 360,000 compounds, 2.1% hits. AID 504444, 2011; note: nearly all actives have a fitted effect of over 60% in size
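In this cell-based qHTS, ARE-driven firefly luciferase in A549 cells reports Nrf2 activity; the luminescent signal after BugLite lysis is the measured value, with a prior CellTiter-Fluor read for cell health.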
mIDH1 inhibitor – qHTS for Inhibitors of mutant isocitrate dehydrogenase 1 (IDH1): qHTS. Potency, µM (highest dose often 76.6 µM), usual class: inhibitors. AID 602179, 2012. 390,000 compounds, 0.093% hits. IDH1-R132H enzyme, NADPH consumption, diaphorase/resazurin fluorescence. Isocitrate dehydrogenase [NADP] cytoplasmic (Homo sapiens), O75874; note: nearly all actives have a fitted effect of over 65% in size
Target sequence (O75874 whole entry R132H, stated change not applied): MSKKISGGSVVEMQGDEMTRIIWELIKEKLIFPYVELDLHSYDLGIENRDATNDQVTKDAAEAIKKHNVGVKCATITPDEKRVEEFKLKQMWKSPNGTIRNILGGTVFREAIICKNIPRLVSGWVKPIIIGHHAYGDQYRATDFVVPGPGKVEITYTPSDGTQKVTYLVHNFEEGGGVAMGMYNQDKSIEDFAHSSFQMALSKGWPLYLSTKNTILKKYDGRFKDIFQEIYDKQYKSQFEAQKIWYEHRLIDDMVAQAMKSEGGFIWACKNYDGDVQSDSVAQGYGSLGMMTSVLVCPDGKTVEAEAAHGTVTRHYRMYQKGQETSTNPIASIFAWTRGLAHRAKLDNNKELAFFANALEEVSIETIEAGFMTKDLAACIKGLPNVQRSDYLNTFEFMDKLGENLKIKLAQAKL
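IDH1-R132H (0.5 ug/mL) preincubated 30 min with compound, then NADPH (0.016 mM) and alpha-KG (2 mM) added; 80 min at RT, pH 7.5. Remaining NADPH coupled via diaphorase/resazurin to fluorescence (540/590 nm); concentration-response curves normalized to no-enzyme control.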
A549 viability – Nrf2 qHTS screen for inhibitors: counterscreen for cytotoxicity | A549 ARE-Fluc cells, CellTiter-Fluor viability, 18-24 h | 390,000 compounds, 0.16% hits | Potency, µM (doses to about 46 µM), most hits filed as inhibitors
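A549 ARE-Fluc cells in 5% FBS OPTI-MEM, 5000 cells/well, rested 2 h then exposed to compounds in concentration-response for 18-24 h at 37 °C. Viability by CellTiter-Fluor fluorescence (Ex 405/Em 525) after 30 min; luciferase luminescence (BugLite, 15 min, RT) read afterwards.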
Hits are given with their value; [ ] = remark or other dose. The list is not random: actives were taken first. Their share in the collection is about 2.7%. Unless noted, calls come from the whole dose curve; as a rule, active = well fitted curve in the direction sought with a large enough effect; inconclusive = small, poorly fitted or top-dose-only effect, or another doubt; inactive = no such curve, though single readings can be large; an effect the other way counts as inactive or inconclusive.

`Cc1ccc(C(=O)N2CCC3(C2)C(=O)N(CCc2ccccc2)c2ccccc23)cc1` (stereo not drawn) gave 12-LOX inh inactive.
`CCOc1cc(/C=N/Nc2ccc(S(=O)(=O)Nc3ccccc3C(=O)O)cc2[N+](=O)[O-])cc(Cl)c1O` gave Nrf2 ARE act inactive, 12-LOX inh 35µM, LDHA block inactive and mIDH1 inhibitor inactive.
COc1ccc2c(c1)CC/C2=N\OC(=O)c1cc(Cl)ccc1SC was read as 12-LOX inh inconclusive and LDHA block inactive.
For CC(C)c1ccc(Nc2nc(N)c(C#N)c(CC#N)c2C#N)cc1 the results were 12-LOX inh inactive and LDHA block inactive.
`COCCNc1ncnc2c1cnn2-c1ccc(Cl)cc1` gave Nrf2 ARE act inactive, 12-LOX inh 14µM, LDHA block inactive, Nrf2 block inconclusive, mIDH1 inhibitor inactive and A549 viability inactive.
`CCOc1ccc(S(=O)(=O)Nc2nc3ccccc3nc2Nc2ccc(OC)cc2)cc1` gave Nrf2 ARE act inactive, 12-LOX inh inactive, LDHA block inactive, Nrf2 block 26µM, mIDH1 inhibitor inactive and A549 viability inactive.
Cc1ccc(NC(=S)NCc2ccc3c(c2)cc(C)n3C)c(C)c1 was read as Nrf2 ARE act inactive, 12-LOX inh 35.5µM, LDHA block inactive, Nrf2 block inactive, mIDH1 inhibitor inactive and A549 viability inactive.
For C[C@@H](c1ccccc1)N(C)C(=O)c1cn(Cc2cccc(C(F)(F)F)c2)nn1 the results were 12-LOX inh inactive.
Screening COc1ccccc1C(=O)Nc1ccc(S(=O)(=O)N2CCC(C)CC2)cc1 returned Nrf2 ARE act inactive, 12-LOX inh inactive, LDHA block inactive, Nrf2 block 23.1µM, mIDH1 inhibitor inactive and A549 viability inactive.
For CC1C(=O)N2CCCc3cc(S(=O)(=O)N(Cc4ccccc4)c4ccccc4)cc1c32 (stereo not drawn) the results were 12-LOX inh 10µM and LDHA block inactive.
CC(C)OC(=O)C(CC(=O)O)N1CCOCC1 (stereo not drawn) was read as Nrf2 ARE act inactive, 12-LOX inh 5.6µM, LDHA block inactive, Nrf2 block inactive, mIDH1 inhibitor inactive and A549 viability inactive.
`O=C(COc1ccccc1Cl)OCC(=O)c1ccc(-c2ccccc2)cc1` gave 12-LOX inh inactive and LDHA block inactive.
For CCc1ccc2cc(C(=O)O)[nH]c2c1 the results were 12-LOX inh inactive and LDHA block inactive.
Cc1ccc2nc(Nc3ccccc3C)cc(C)c2c1 was read as 12-LOX inh inconclusive and LDHA block inactive.
For C[S+](=O)([O-])N1CC2(CCN(Cc3ccc(Cl)cc3)C2)Cc2ccccc21 (stereo not drawn) the results were 12-LOX inh 44.7µM.
Screening Cc1sc(NC(=O)CSc2ncn(-c3ccccc3)n2)nc1-c1ccccc1 returned Nrf2 ARE act inactive, 12-LOX inh inactive, LDHA block inactive, Nrf2 block 12µM, mIDH1 inhibitor inactive and A549 viability inactive.
`COc1ccc(NC(=O)/C(C#N)=C/c2c(C)nn(-c3ccc(F)cc3)c2Cl)cc1OC` gave Nrf2 ARE act 15.8µM, 12-LOX inh inconclusive, LDHA block inactive, Nrf2 block inconclusive, mIDH1 inhibitor inactive and A549 viability inactive.
COc1ccc(NC(=S)NC(=NS(=O)(=O)c2ccc(Cl)cc2)c2ccccc2)cc1 was read as Nrf2 ARE act inactive, 12-LOX inh 32µM, LDHA block inactive, Nrf2 block inconclusive, mIDH1 inhibitor inactive and A549 viability inactive.
`CCc1ccccc1NC(=O)CSc1nc(-c2ccccc2)nc2cc(=O)[nH]n12` gave 12-LOX inh inactive and LDHA block inactive.
O=C1CSC2(C(=O)Nc3ccccc32)N1c1ccc(Cl)cc1 (stereo not drawn) was read as 12-LOX inh inactive and LDHA block inactive.
Cc1ccc(S(=O)(=O)NC[C@H]2O[C@@H](CO)[C@@H](O)[C@H]2N2CCN(c3ncccn3)CC2)cc1 was read as 12-LOX inh 16µM.
Screening CCc1ccc(C(=O)N(C)Cc2cccs2)s1 returned 12-LOX inh inactive and LDHA block inactive.
O=C(CCc1c[nH]c2ccccc12)Nc1nnc(C2CCCCC2)s1 was read as 12-LOX inh inactive and LDHA block inactive.
For O=C(Nc1ccccc1)c1c2c(nc3ccccc13)CCCC2 the results were Nrf2 ARE act inactive, 12-LOX inh inactive, LDHA block inactive, Nrf2 block inactive, mIDH1 inhibitor inactive and A549 viability inactive.
`O=C(c1ccc2ccccc2c1)C1CCCN(S(=O)(=O)c2cccnc2)C1` (stereo not drawn) gave Nrf2 ARE act inactive, 12-LOX inh inactive, LDHA block inactive, Nrf2 block 21µM, mIDH1 inhibitor inactive and A549 viability inactive.
For Fc1ccccc1-n1c(C23CC4CC(CC(C4)C2)C3)n[nH]c1=S the results were 12-LOX inh 14µM and LDHA block inactive.
`CCOC(=O)c1c(-c2ccc(C)o2)csc1NC(=O)CSc1nnc(C)s1` gave Nrf2 ARE act inactive, 12-LOX inh inactive, LDHA block inactive, Nrf2 block inconclusive, mIDH1 inhibitor inactive and A549 viability inactive.
`Cc1nnsc1S(=O)c1ccc(Cl)c(Cl)c1` (stereo not drawn) gave Nrf2 ARE act 11µM, 12-LOX inh inactive, LDHA block inactive, Nrf2 block inactive, mIDH1 inhibitor inactive and A549 viability inactive.
Cc1oc(-c2ccccc2)nc1CSCC(=O)Nc1ccc(F)c(F)c1 was read as 12-LOX inh inactive and LDHA block inactive.
`COC(=O)CSc1nc2c(cc1C#N)CCCC2` gave 12-LOX inh inconclusive and LDHA block inactive.
Screening CCOC(=O)c1nn(-c2ccc(C)cc2)c(=O)c2c(N)scc12 returned Nrf2 ARE act inactive, 12-LOX inh 25.1µM, LDHA block inactive, Nrf2 block inconclusive, mIDH1 inhibitor inactive and A549 viability inactive.
`Nc1nc(CSC(=S)N2CCN(c3ccccc3)CC2)nc(Nc2ccccc2)n1` gave Nrf2 ARE act inactive, 12-LOX inh inactive, LDHA block inactive, Nrf2 block 16.4µM, mIDH1 inhibitor inactive and A549 viability inactive.
